HSP90 refold inh = HSP90 inhibitors, primary screen, cell lysate, luminescence; Heat shock protein HSP 90 (rabbit reticulocyte lysate; luciferase refolding); Rabbit reticulocyte lysate, luciferase refolding luminescence, 3 h; inhibition, % at 5.6 µM; hit rate 0.91% among 290,000; AID 1789, 2009;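 active = inhibition above the screen-wide mean plus 3 SD, computed separately per campaign, cut at about 16% in these data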;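 note: 0% = DMSO wells and 100% = 60 µM geldanamycin wells; inhibitors lower the luminescence because luciferase stays unfolded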
SENP6 inh = SENP6 protease inhibitors, primary screen, biochemical, luminescence, uHTS | Sentrin-specific protease 6 (Homo sapiens), Q9GZR1 | Recombinant SENP6 catalytic domain, aminoluciferin luminescence | inhibition, % at 10 µM | hit rate 1.8% among 330,000 | AID 2599, 2010;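 active = inhibition above about 50% at the single tested dose, limit read from the data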;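 note: plate controls were DMSO wells with enzyme for no effect and DMSO wells lacking enzyme for full effect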
Target sequence (Q9GZR1 628-1112 limits assumed): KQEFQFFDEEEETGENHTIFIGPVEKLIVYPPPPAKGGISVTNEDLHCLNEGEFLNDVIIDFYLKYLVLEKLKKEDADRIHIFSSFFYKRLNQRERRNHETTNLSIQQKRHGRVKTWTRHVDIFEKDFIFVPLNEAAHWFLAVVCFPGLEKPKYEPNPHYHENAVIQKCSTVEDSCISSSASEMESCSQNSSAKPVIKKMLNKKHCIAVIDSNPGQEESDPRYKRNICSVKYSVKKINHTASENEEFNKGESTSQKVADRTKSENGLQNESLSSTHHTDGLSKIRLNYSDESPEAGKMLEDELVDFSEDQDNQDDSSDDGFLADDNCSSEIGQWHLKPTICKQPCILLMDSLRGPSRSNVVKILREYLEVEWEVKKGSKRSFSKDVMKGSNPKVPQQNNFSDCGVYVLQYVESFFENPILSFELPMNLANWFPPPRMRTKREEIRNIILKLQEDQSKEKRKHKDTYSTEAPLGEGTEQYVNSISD
SENP7 block = SENP7 protease inhibitors, primary screen, biochemical, luminescence, uHTS. hit rate 1.5% among 330,000. AID 434973, 2010. inhibition, % at 5 µM. Sentrin-specific protease 7 (Homo sapiens), Q9BQF6. recombinant SENP7, Z-RLRGG-aminoluciferin luminescence, 40 min;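 active = inhibition above about 50% at the single test dose, limit read from the data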;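 note: plate controls were DMSO with enzyme for no effect and no enzyme buffer wells for full effect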
SENP8 block-1 = SENP8 protease inhibitors, primary screen, biochemical, luminescence | hit rate 1.2% among 330,000 | AID 2540, 2010 | Sentrin-specific protease 8 (Homo sapiens), Q96LD8 | inhibition, % at 10 µM | purified SENP8, Z-RLRGG-aminoluciferin cleavage; in the data active = inhibition above about 50%
SENP8 block-2 = human SENP8 protease inhibitors, primary screen, biochemical, fluorescence, Nedd8 protein substrate, uHTS; Sentrin-specific protease 8 (Homo sapiens), Q96LD8; recombinant SENP8; inhibition, % at 20 µM; hit rate 0.64% among 360,000; in the data active = inhibition mostly above about 40%, no sharp cut-off; inactive = mostly below about 27%
LGR2 antag = inhibitors of bursicon-induced LGR2 CRE-luciferase signal, primary screen, cell-based, HEK293, CRE-luciferase reporter, bursicon stimulation | inhibition, % at 9.99 µM | Drosophila bursicon receptor LGR2 (rickets) | bursicon-stimulated, 4 h | hit rate 0.35% among 380,000 | AID 720647, 2013;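 active = drop in luminescence signal, shown as inhibition above about 50% in the replicate tests, limit read from the data, passing the limit was not always enough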;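 note: agonist challenge used bursicon conditioned medium at about half maximal strength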
SENP8 conf = SENP8 protease inhibitors, retest, confirmation, biochemical, luminescence, single concentration | shares compounds with SENP7 block | Recombinant SENP8, Z-RLRGG-aminoluciferin luminescence, 60 min | inhibition, % at 12.5 µM | hit rate 40% among 6,200 | AID 488912, 2010;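 active = mean inhibition across replicates above about 50%, limit read from the data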
SENP6 conf = SENP6 protease inhibitors, confirmation, biochemical, luminescence, single concentration. shares compounds with SENP7 block. recombinant SENP6, Z-RLRGG-aminoluciferin luminescence. inhibition, % at 12.5 µM. hit rate 58% among 6,200
SENP7 conf = SENP7 protease inhibitors, retest, confirmation, biochemical, luminescence, single concentration; shares compounds with SENP7 block; recombinant SENP7, Z-RLRGG-aminoluciferin luminescence, 40 min; inhibition, % at 12.5 µM; hit rate 69% among 6,200; AID 488917, 2010
Casp3 SENP sel = caspase-3 protease inhibitors, confirmation, selectivity assay for SENP inhibitor project, biochemical, single concentration | inhibition, % at 12.5 µM | purified caspase-3, Z-DEVD-aminoluciferin luminescence, 60 min | hit rate 60% among 6,200 | shares compounds with SENP7 block;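 active = mean inhibition above about 50%, limit read from the data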;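 note: plate controls were enzyme with DMSO for no effect and wells without caspase-3 for full effect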
Target sequence (P42574 28-227 limits assumed): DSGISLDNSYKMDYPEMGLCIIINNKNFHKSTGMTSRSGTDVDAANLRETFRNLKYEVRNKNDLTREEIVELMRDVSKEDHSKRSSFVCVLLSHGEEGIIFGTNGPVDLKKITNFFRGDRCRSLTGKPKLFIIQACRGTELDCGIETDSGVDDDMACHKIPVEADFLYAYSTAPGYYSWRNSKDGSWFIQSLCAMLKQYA
SENP luc ctr = interferes with luciferase luminescence in SENP counter-screen | shares compounds with SENP7 block | Pre-incubated SENP8/Z-RLRGG-aminoluciferin, luciferase luminescence interference | inhibition, % at 12.5 µM | hit rate 39% among 6,200 | AID 488919;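 active = mean inhibition above about 50% when retested at one dose, limit read from the data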;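 note: plate controls were DMSO wells with completed reaction for no effect and substrate without enzyme for full effect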
Active calls of the source: *; . = no result shown. Compounds with a hit are over-represented: about 2.3% of the library has one in this group of screens.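 Rule for the calls, unless noted: active = mean inhibition above about 50% in the one-dose retest (limit read from the data); inactive = the rest.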

SMILES | HSP90 refold inh | SENP6 inh | SENP7 block | SENP8 block-1 | SENP8 block-2 | LGR2 antag | SENP8 conf | SENP6 conf | SENP7 conf | Casp3 SENP sel | SENP luc ctr
CCOc1ccc(Br)cc1C(=O)N/N=C/c1c[nH]c2ccccc12 | 6 | 58* | -5 | 1 | -96 | -2 | -6 | -5 | -10 | -7 | -5
O=C(Oc1ccc2ccc(O)cc2c1)c1ccccc1Cl | -4 | 89* | 70* | 74* | 12 | -60 | -20 | 76* | 91* | 34 | 67*
Cc1ccc(Sc2ncccc2COC(=O)Nc2c(C)cccc2C)cc1 | 0 | -1 | -7 | 11 | 20 | . | . | . | . | . | .
O=C(Nc1nc2ccc(F)cc2s1)c1ccccn1 | 56* | 95* | 100* | 95* | . | 90* | 92* | 98* | 102* | 96* | 48
CN1c2cccc3cccc(c23)N(C)C1(C)C | 6 | 72* | 37 | 12 | -320 | . | -3 | 4 | -4 | -4 | -5
CCCNC(=O)N1CC2(CCN(C(=O)CN(C)C)CC2)c2c(n(C)c3cc(OC)ccc23)[C@@H]1CO | . | . | . | . | . | -9 | . | . | . | . | .
O=C(Nc1nc2ccccc2[nH]1)c1cc(F)cc(F)c1 | 7 | 55* | 54* | 28 | -14 | -108 | 28 | 33 | 73* | 66* | 16
NC(=O)c1c(-c2ccccc2)oc2ccc(O)cc12 | -3 | -6 | -4 | -1 | -132 | -14 | . | . | . | . | .
N=C1/C(=C/c2ccc(-c3cccc(C(=O)O)c3)o2)C(=O)N=C2SC=C(c3ccccc3)N12 | 15 | 65* | 11 | 46 | -30 | -1 | 26 | -1 | -8 | 3 | 4
N/C(=N\OC(=O)c1cccs1)c1cccc(Br)c1 | 1 | 21 | 88* | 80* | 7 | -71 | 87* | 89* | 99* | 90* | 82*
c1ccc(SCc2nc3ccccc3[nH]2)cc1 | 13 | 21 | 28 | 13 | 0 | -54 | . | . | . | . | .
O=C(C1CC1)N1CC2(C1)[C@H](c1ccccc1)[C@@H](CO)N2Cc1nccs1 | . | . | . | . | . | -9 | . | . | . | . | .
O=C(CCCOc1ccc(Cl)cc1Cl)Nc1ccccc1C(=O)O | -2 | 86* | 0 | 71* | -3 | -36 | 83* | 82* | 90* | 64* | 82*
CCCC(=O)Nc1ccc2c(c1)OC[C@@H](C)N(CCC(F)(F)F)C[C@H](C)[C@@H](OC)CN(C)C2=O | . | . | . | . | . | 1 | . | . | . | . | .
Cc1ccc(/C=N/Nc2nc3ccccc3[nH]2)s1 | 10 | 56* | 7 | 56* | -100 | -84 | 68* | 61* | 84* | 44 | 71*
C[C@@H]1CCCCO[C@H](CN(C)S(=O)(=O)c2cccs2)[C@@H](C)CN([C@@H](C)CO)C(=O)c2cc(NS(=O)(=O)c3ccccc3)ccc2O1 | . | . | . | . | . | 11 | . | . | . | . | .
Cc1ccc(S(=O)(=O)Nc2ccc3c(c2)CC(=O)N([C@H](C)CO)C[C@@H](C)[C@H](CN(C)C(=O)NC(C)C)O3)cc1 | . | . | . | . | . | 6 | . | . | . | . | .
N#CC(C#N)=C1C=CC=CN1/C(=C\c1ccco1)C(=O)c1ccc(-c2ccccc2)cc1 | 1 | . | . | . | -151 | 5 | . | . | . | . | .
Cc1ccccc1C(=O)Nc1ccc(Br)c(C)n1 | -3 | 59* | 66* | 43 | 12 | -49 | 61* | 62* | 87* | 65* | 58*
CC1=NN(C(N)=S)C(=O)C1N=Nc1ccccc1C(=O)O (stereo not drawn) | 4 | 8 | 3 | -7 | 10 | 13 | . | . | . | . | .
O=C(CCCC(=O)c1ccc(O)cc1)c1ccc(O)cc1 | . | 93* | 74* | 89* | 16 | 0 | 92* | 92* | 101* | 92* | 92*
COc1ccc(C2CC(=O)c3cnc(N4CCc5ccccc54)nc3C2)cc1OC (stereo not drawn) | 5 | -9 | 11 | -4 | . | . | . | . | . | . | .
N#Cc1ccc(C(=O)Nc2ccc3ccccc3c2)cc1 | -3 | 29 | 72* | 22 | -8 | 2 | 32 | 37 | 81* | 59* | 5
CC(=O)/C(=C/N(C)C)C(=O)Nc1ccc(Cl)cc1Cl | -3 | 10 | 5 | 78* | 1 | -19 | 70* | 66* | 92* | 81* | 77*
COC(=O)C[C@@H]1CC[C@H]2[C@H](COc3ccc(NC(=O)c4ccc(F)c(F)c4)cc3C(=O)N2C)O1 | . | . | . | . | . | -8 | . | . | . | . | .
SMILES | HSP90 refold inh | SENP6 inh | SENP7 block | SENP8 block-1 | SENP8 block-2 | LGR2 antag | SENP8 conf | SENP6 conf | SENP7 conf | Casp3 SENP sel | SENP luc ctr
Clc1ccc2oc(-c3ccccc3)nc2c1 | 0 | -43 | 83* | 63* | 8 | . | 10 | 55* | 91* | 26 | 2
Cc1cc(N2Cc3ccccc3C2)ccc1C=O | 15 | 57* | 11 | 50 | -2 | -98 | 45 | 73* | 93* | 80* | 28
C[C@H]1CN([C@@H](C)CO)S(=O)(=O)c2ccc(C3=CCCC3)cc2O[C@H]1CN(C)C(=O)c1ccccc1 | . | . | . | . | . | 15 | . | . | . | . | .
Cc1ccc(/C=C/C(=O)c2c(C)nc3ccccn23)cc1 | -6 | 16 | 103* | -18 | 7 | . | 32 | 19 | 33 | 5 | 22
COc1ccccc1-c1cnc2c(c1)C(=O)N([C@@H](C)CO)C[C@H](C)[C@@H](CN(C)Cc1cccc(F)c1)O2 | . | . | . | . | . | 11 | . | . | . | . | .
COc1ccc(CCC(=O)Nc2sccc2C#N)cc1 | -4 | 86* | 87* | 80* | . | -99 | 84* | 85* | 98* | 89* | 59*
Cc1ccsc1C(=O)Nc1ccc(OCc2ccccc2)cc1 | 5 | 91* | 98* | 88* | 19 | -22 | 1 | 84* | 101* | 95* | 4
CCc1ccc2oc(-c3ccc(OC)cc3)cc(=Nc3c(C)n(C)n(-c4ccccc4)c3=O)c2c1 | 11 | 97* | 99* | 84* | -448 | 83* | 23 | 20 | 16 | 48 | 20

Screens: PubChem BioAssay, several laboratories
